Bioassay records (PubChem)
An excerpt weighted towards active compounds, which were near 18% of everything screened.
TDP1 inh – TDP1 (human) enzyme inhibition. AID 485290. Q9NUW8. recombinant TDP1, AlphaScreen DNA substrate cleavage. 0.28% of 350,000 active. Potency, µM (titrated, usually from 130 µM), for inactives: top-dose activity change, negative = inhibition, hits mostly inhibitors; note: nearly all actives have a fitted effect of over 40% in size
Target sequence (Q9NUW8 whole entry, looked up): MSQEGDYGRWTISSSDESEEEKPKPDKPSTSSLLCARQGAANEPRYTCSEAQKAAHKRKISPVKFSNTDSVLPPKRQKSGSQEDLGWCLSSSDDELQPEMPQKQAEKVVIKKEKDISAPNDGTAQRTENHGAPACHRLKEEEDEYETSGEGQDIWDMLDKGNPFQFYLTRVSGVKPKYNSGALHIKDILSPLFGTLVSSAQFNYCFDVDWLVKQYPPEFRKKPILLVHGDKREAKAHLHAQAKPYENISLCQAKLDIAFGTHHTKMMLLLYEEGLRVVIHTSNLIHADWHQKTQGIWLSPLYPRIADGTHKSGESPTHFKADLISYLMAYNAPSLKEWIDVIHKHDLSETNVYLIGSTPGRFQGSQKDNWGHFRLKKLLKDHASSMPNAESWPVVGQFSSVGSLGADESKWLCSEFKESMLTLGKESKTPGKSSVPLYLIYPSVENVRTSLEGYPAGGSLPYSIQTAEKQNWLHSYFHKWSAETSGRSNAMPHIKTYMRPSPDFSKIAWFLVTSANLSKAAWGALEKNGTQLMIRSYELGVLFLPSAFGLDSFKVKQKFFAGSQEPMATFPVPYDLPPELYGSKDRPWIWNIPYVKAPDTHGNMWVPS
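Here, a 5' biotin and 3' phosphotyrosine-FITC DNA oligonucleotide reports Tdp1 activity: intact substrate bridges AlphaScreen beads, while cleavage leaves a 3' phosphate and drops signal. All incubations at room temperature.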
TDP1 cell CPT – growth inhibition of DT40 Tdp1-/-;hTDP1 cells with camptothecin (screen for TDP1 inhibitors); 12% of 420,000 active; AID 686979; Potency, µM (doses to about 46.2 µM), for inactives: top-dose activity change, negative = growth inhibition, most hits filed as inhibitors; chicken DT40 Tdp1-/-;hTDP1 cells + 20 nM CPT, ATP luminescence, 48 h; note: nearly all actives have a fitted effect of over 55% in size
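Cell growth measured by CellTiter-Glo luminescence after a minimum 48 h, 37 C compound exposure with 20 nM CPT in Tdp1-knockout DT40 cells stably expressing hTDP1, seeded 400/well; qHTS titration format.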
GCN5L2 inh – blocks human GCN5L2 histone acetyltransferase | GCN5L2 HAT assay, ThioGlo1 CoA-SH fluorescence | Potency, µM (series often up to 58.9 µM), without a hit: top-dose activity change, negative = inhibition, most hits filed as inhibitors | 0.21% of 390,000 active | AID 504327
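ThioGlo1-coupled HAT assay: 20nM GCN5L2, 70uM acetyl-CoA, 75uM H3(1-25) peptide, pH 7.5. Fluorescence read at 340/540nm at start and after 20 min at room temperature.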
DT40 TDP1 no CPT – qHTS for Inhibitors of human tyrosyl-DNA phosphodiesterase 1 (TDP1): qHTS in cells in absence of CPT. AID 686978, 2013. Potency, µM (highest dose often 46.2 µM), for inactives: top-dose activity change, negative = growth inhibition, usual class: inhibitors. 15% of 420,000 active. DT40 Tdp1-/- hTDP1 cells, no CPT, ATP luminescence, 48 h; note: nearly all actives have a fitted effect of over 55% in size
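Seeded 400 DT40-hTDP1 cells/well (vehicle DMSO, no 20 nM CPT); pinned compounds; ≥48 hr at 37 °C; CellTiter-Glo luminescence as viability measure.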
VDR inh – vitamin D3 receptor (human) inhibition; VDR-SRC2-3 peptide fluorescence polarization, 2 h; Potency, µM, inactives show max response, negative = inhibition, usual class: inhibitors; 0.93% of 400,000 active; AID 504847
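VDR–SRC2-3 interaction, FP format. Cmpds 23 nl via pintool, brief spin, 2 h ambient incubation.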
PLK1 PBD inh – inhibitors of human PLK1 polo-box domain binding; Potency, µM, for the others: max response, negative = inhibition, hits mostly inhibitors; 2.8% of 360,000 active; Plk1 PBD binding of FITC phosphopeptide, fluorescence polarization; P53350; AID 720504; note: series mostly up to about 57 µM; nearly all actives have a fitted effect of over 65% in size
Starred values were filed as active, the others as inactive; u = inconclusive; x = no result shown; ! = repeats disagree; [ ] = another dose, or the depositor's remark. Calls come from the whole dose curve; as a rule, active = well fitted curve in the direction sought with a large enough effect; inconclusive = small, poorly fitted or top-dose-only effect, or another doubt; inactive = no such curve, though single readings can be large; an effect the other way counts as inactive or inconclusive. % is set by controls: 0 for no effect and ±100 for the full control effect; potency is the fitted concentration of half-maximal effect.

SMILES	TDP1 inh	TDP1 cell CPT	GCN5L2 inh	DT40 TDP1 no CPT	VDR inh	PLK1 PBD inh
CCCNC(=O)c1cnn2c(C)c(Cc3c(C)cc(C)cc3C)c(C)nc12	10%	3.7µM*	0%	1.8µM*	1%	x
ClC1=C(Cl)[C@]2(Cl)[C@@H]3[C@@H]4C[C@@H]([C@H]5O[C@@H]45)[C@@H]3[C@@]1(Cl)C2(Cl)Cl	x	4%[92.5 µM]	x	-18%[92.5 µM]	x	x
O=C(c1c[nH]c(C(=O)C(Cl)(Cl)Cl)c1)c1ccccc1Cl	-1%	u	x	u	15%	-18%
Cc1ccc(NC(=O)N(Cc2ccc3c(c2)OCO3)C2CCN(Cc3ccccc3)CC2)cc1Cl	10%	4.6µM*	-12%	15µM*	10%	x
C[n+]1c2cc(N)ccc2cc2ccc(N)cc21 (tested in a mixture with another compound)	x	2.1µM*	x	1.8µM*	x	x
CC(=O)OCC(N)C(=O)c1ccccc1 (stereo not given)	1%	x	-28%	x	x	x
CCCC1=Nc2cc(C(=O)NCCCN(CC)CC)ccc2Sc2ccccc21	0%	u	-9%	29µM*	-8%	x
Cc1cc(=O)oc2c(C)c(OCC(=O)N3CCC(C(=O)O)(c4ccccc4)CC3)ccc12	x	-12%	0%	-14%	-3%	1%
Brc1ccc2[nH]cc(C=NN3CCCCCC3)c2c1	x	23µM*	x	13µM*	-15%	-8%
CCN1CCN(c2nc3c(c(=O)[nH]2)CCCC3)CC1	-3%	-26%	3%	-1%	-1%	0%
COc1ccc(CN2C(=O)NC(=O)/C(=C\c3cccc(OC)c3OC)C2=O)cc1	-2%	-4%	-3%	-15%	u	30µM*
CCOc1ccc(NC(=S)NC2CC3CCC(C2)N3Cc2ccco2)cc1 (stereo not given)	5%	u	-8%	u	-9%	-5%
COc1cc(N2CCOCC2)ccc1C=C1C(=O)NC(=O)NC1=O	5%	-5%	-12%	-8%	-13%	-9%
Nc1nc(N)c2nc(CNc3ccc(C(=O)N[C@@H](CCC(=O)O)C(=O)O)cc3)cnc2n1	x	u	x	16µM*	x	x
CCCCCCOc1ccc(CN2CCN(CCO)CC2)cc1	3%	16µM*	-15%	21µM*	9%	-1%
O=C(Nc1ccc(Cl)c(C(F)(F)F)c1)c1ccc2c(c1)CCN2S(=O)(=O)c1ccccc1	5%	9.2µM*	-14%	9.2µM*	5%	x
CCC(C=C[C@@H]1OC(=O)C=C[C@H]1C)=C[C@H](C)CC=CC(C)=C[C@@H](C)C(=O)[C@@H](C)[C@H](O)[C@@H](C)CC(C)=CC(=O)O	1.3µM*	x	-18%[2.33 µM]	x	1.6µM*	x
COC(=O)C1=C(c2ccc3ccccc3c2)C[C@@H]2CC[C@H]1N2C(=O)N1CCCC1	0%	2.9µM*	-1%	3.3µM*	-5%	-6%
Cn1cc[n+](C)c1P(=S)(c1ccccc1)c1ccccc1	-5%	10µM*	-8%	21µM*	3%	-13%
COc1ccc(Cc2c(O)[nH]c(=S)[nH]c2=O)cc1	5%	11%	6.3µM*	15%	-14%	27µM*
Cc1ccc(-c2nc3ccccc3c(=O)n2-c2ccccn2)cc1	5%	u	4%	u	4%	6%
CCN(C(=O)CSc1ncccc1C(=O)Oc1cccc([N+](=O)[O-])c1)c1cccc(C)c1	4%	-10%	-3%	u	-10%	-2%
C=C[C@H]1CN2CCC1C[C@@H]2C(O)c1ccnc2ccccc12 (stereo not given in full)	5%	-3%	-4%	-1%	6%	x
COc1ccc(CN2C(=O)NC(=O)/C(=C/c3ccc([N+](=O)[O-])o3)C2=O)cc1	0%	x	22µM*	x	x	x
O=C(NCc1ccc(Cl)cc1)C1CCCN(C(=O)c2cnn(-c3ccc(F)cc3)c2-n2cccc2)C1 (stereo not given)	6%	8.2µM*	-1%	5.8µM*	-2%	x
SMILES	TDP1 inh	TDP1 cell CPT	GCN5L2 inh	DT40 TDP1 no CPT	VDR inh	PLK1 PBD inh
O=C1NC(=O)N(c2ccccc2F)C(=O)/C1=C/c1ccc(Oc2ccc([N+](=O)[O-])cn2)cc1	-8%	-1%	-9%	12%	79µM*	6µM*
COc1ccc(CCN)cc1S(N)(=O)=O	x	-3%	x	0%	x	-8%
Cn1c(O)c(C2=NNC(c3ccc(Cl)cc3)C2)c(=O)n(C)c1=O (stereo not given)	11%	26µM*	u	u	36%	-1%
Clc1nc(Cl)nc(Cl)n1	0%	x	x	x	x	x
Cc1ccc(S(=O)(=O)N(C)C[C@@H]2OCc3ccccc3-c3c(n(C)c4ccccc34)C(=O)N([C@H](C)CO)C[C@@H]2C)cc1	x	23µM*	x	u	x	-2%
COC(=O)C1C(c2ccccc2)C2C(=O)c3c(OC)cc(OC)cc3O[C@@]12c1ccc(OC)cc1 (stereo not given in full)	10%[21 µM]	x	x	x	x	x
COC(=O)N1Cc2ccccc2-n2nncc2C1	x	u	x	u	x	1%
CCOP(=O)(OCC)c1nc(-c2cccc3ccccc23)oc1NCCc1ccc(OC)cc1	u	u	-20%	u	-11%	1%
C[n+]1c2cc(N)ccc2cc2ccc(N)cc21	3%[56.1 µM]	3.7µM*	u	2.9µM*	25µM*!	0.67µM*
CN(N=O)c1cc(O)ccc1O	u	x	u	x	45µM*	x
CC1OC(OC2C(O)CC(OC3C(O)CC(OC4CCC5(C)C(CCC6C5CCC5(C)C(C7=CC(=O)OC7)CCC65O)C4)OC3C)OC2C)CC(O)C1O (stereo not given)	2%	x	-21%	x	10%	x
Cc1ccc2c(c1)Cc1c(C(=O)NC3CCCCC3)nn(-c3ccc(Cl)cc3Cl)c1-2	10%	x	-11%	x	0%	x
Cn1c(=O)oc2cc(S(=O)(=O)N3CCCC(C(=O)N4CCN(c5ccc(Cl)cc5)CC4)C3)ccc21 (stereo not given)	9%	5.2µM*	0%	1.3µM*	2%	x
Cc1ccc(N=CN(C)C=Nc2ccc(C)cc2C)c(C)c1	-14%[56.1 µM]	6%	5%	4%	6%	x
CC(C)c1ccc(Cc2cn3cc(-c4cc5ccccc5oc4=O)nc3s2)cc1	-1%	0.26µM*	-4%	0.18µM*	-10%	x
COc1ccc(C2=C(C(C)=O)Sc3nnc(-c4ccc(C)cc4)n3N2C(C)=O)cc1OC	-5%	2.9µM*	-1%	4.6µM*	7%	x
